A number with no mark means an inactive call. Inconclusive results are not listed. Entries that show only a call come without a potency. Active and inactive are the calls of the source. The call rests on the fitted dose curve; in most records, active means well fitted curve in the direction sought with a large enough effect; inconclusive means small, poorly fitted or top-dose-only effect, or another doubt; inactive means no such curve, though single readings can be large; an effect the other way counts as inactive or inconclusive.
What was measured:
[1] = biological target: Glutathione peroxidase 1 (Homo sapiens) (UniProt P07203); assay: Primary qHTS Assay for Inhibitors of Recombinant Selenoprotein Glutathione Peroxidase 1 (GPX1) (AID 1845191); conditions: recombinant GPX1, GR-coupled NADPH fluorescence, 15 min; series mostly up to 48.8 µM; further: nearly all actives have a fitted effect of over 65% in size
Outline: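 Recombinant GPX1 (10 nM final) was preincubated with compound for 30 min at room temperature, then reacted with 1 mM GSH, 0.5 mM CHP, 0.5 mM NADPH and 100 nM glutathione reductase; NADPH fluorescence (340/450 nm) was read at 0 and 15 min.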

[2] = biological target: Phospholipid hydroperoxide glutathione peroxidase GPX4 (Homo sapiens) (UniProt P36969); assay: Primary qHTS Assay for Inhibitors of Recombinant Selenoprotein Glutathione Peroxidase 4 (GPX4) (AID 1845192); conditions: recombinant GPX4, GR-coupled NADPH fluorescence, 15 min; series mostly up to 50 µM; further: nearly all actives have a fitted effect of over 65% in size
Outline: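 GR-coupled readout: 100 nM GR, 1 mM GSH, 0.5 mM NADPH; NADPH fluorescence (ex 340/em 450 nm) read at t=0 and after 15 min RT. GPX4 200 nM, preincubated 30 min with compound; substrate 0.5 mM CHP.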

[3] = biological target: Luciferin 4-monooxygenase (Photinus pyralis) (UniProt P08659); assay: Primary firefly luciferase (FLuc) qHTS assay for identification of artifact compounds. (AID 1845220); conditions: purified firefly luciferase, luminescence, 5 min; series mostly up to 54.1 µM; further: nearly all actives have a fitted effect of over 60% in size
Outline: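 qHTS, 15 min compound preincubation with substrate (10 uM luciferin, 10 uM ATP) at RT, then 10 nM FLuc; 5 min; luminescence; % inhibition vs no-enzyme/DMSO controls, 4-parameter Hill fit.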

[4] = Primary fluorescence-based thiol-reactive (MSTI) qHTS assay for identification of artifact compounds. (AID 1845221); conditions: MSTI thiol-reactivity probe, 1 h; series mostly up to 53.8 µM; further: nearly all actives have a fitted effect of over 65% in size; further: potency means the concentration at half of the fitted maximal effect;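 on activity change, negative = thiol reactive: thiol-reactive compounds lower the probe fluorescence signal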
Outline: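 In PBS pH 7.4 with 2% DMSO, each compound met 4 uM MSTI for one hour at ambient temperature, shielded from light, before fluorescence detection.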

[5] = test system: Nanoluciferase (engineered Oplophorus gracilirostris luciferase); assay: Primary Nanoluciferase (NLuc) qHTS assay for identification of artifact compounds. (AID 1845222); conditions: NLuc-conditioned medium, Nano-Glo luminescence, 5 min; series mostly up to 54.1 µM
Outline: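 Luminescence read-out of secreted NLuc in S16 cell conditioned medium (1:55); compounds tested with 15 min RT preincubation, then Nano-Glo substrate 1:100, 5 min. % inhibition vs no-enzyme and DMSO controls, 4-parameter Hill fit.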

[6] = Primary redox qHTS assay for identification of artifact compounds. (AID 1845223); conditions: Amplex Red/HRP redox cycling with DTT, fluorescence; series mostly up to 53.8 µM
Outline: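 Amplex Red (25 uM) and HRP (250 mU/mL) in HBSS, with compounds for 15 min, then 250 uM DTT for 30 min, room temperature, dark. Fluorescence 525/598 nm read; normalized to DMSO and 10 uM DA3003; Hill fit.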

Sequence of Glutathione peroxidase 1 (Homo sapiens) (P07203 whole entry, looked up): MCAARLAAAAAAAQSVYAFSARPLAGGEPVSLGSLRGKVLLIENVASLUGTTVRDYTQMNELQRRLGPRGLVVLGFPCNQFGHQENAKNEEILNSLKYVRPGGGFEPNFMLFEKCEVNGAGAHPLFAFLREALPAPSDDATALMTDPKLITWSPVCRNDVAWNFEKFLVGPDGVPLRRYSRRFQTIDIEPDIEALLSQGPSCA
Sequence of Phospholipid hydroperoxide glutathione peroxidase GPX4 (Homo sapiens) (P36969 whole entry, looked up): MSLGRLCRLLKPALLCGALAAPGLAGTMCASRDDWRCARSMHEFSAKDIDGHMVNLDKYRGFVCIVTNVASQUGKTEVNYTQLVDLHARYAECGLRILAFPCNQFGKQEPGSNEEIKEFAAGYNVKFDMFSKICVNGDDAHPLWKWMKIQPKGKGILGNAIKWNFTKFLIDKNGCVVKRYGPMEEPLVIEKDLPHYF

Structure (SMILES) | Potency [1] | Potency [2] | Potency [3] | Potency [4] | Potency [5] | Potency [6] | outcome [3] | activity change, negative = thiol reactive [4] | activity, negative = inhibition [5] | redox activity (% of DA3003) [6]
O=C1CSc2ccccc2N1Cc1cccc(C(F)(F)F)c1 | inactive | inactive | inactive | inactive | inactive | inactive |  |  |  | 
C=C[C@H]1[C@H](O[C@@H]2O[C@H](CO)[C@@H](O)[C@H](O)[C@H]2O)OC=C(C(=O)OC)[C@H]1CCOC(=O)c1cc(O)c(O)c(O)c1 | inactive | inactive | inactive | 0.922 µM (active) | inactive | inactive |  |  |  | 
COC(=O)C1=COC(O[C@@H]2O[C@H](CO)[C@@H](O)[C@H](O)[C@H]2O)[C@H]2[C@@H]1[C@H](OC(=O)CCc1ccc(O)cc1)C[C@]2(C)O (stereo not given in full) | inactive | inactive | inactive | inactive | inactive | inactive |  |  |  | 
CCCOC(c1cc2nccc(C(=O)O)c2[nH]1)c1ccccc1Cl (stereo not given) | inactive | inactive | inactive | inactive | inactive | inactive |  |  |  | 
CCNC(=O)Nc1ncc(-c2cc(-c3c(C)cc(OC)cc3C)nc(-c3cnccn3)n2)s1 | inactive | inactive | inactive | inactive | inactive | inactive |  |  |  | 
C=CC(=O)Nc1cccc(CN2C(=O)N(c3c(Cl)c(OC)cc(OC)c3Cl)Cc3cnc(NCCCCN(CC)CC)nc32)c1 | inactive | inactive | inactive | inactive | inactive | inactive |  |  |  | 
Cc1cccc(S(=O)(=O)N2CCC[C@@H]2CCN2CCC(C)CC2)c1 | inactive | inactive | inactive | inactive | inactive | inactive |  |  |  | 
C=C[C@@](C)(O)CC/C=C(\C)C(=O)O[C@@H]1[C@@H]2O[C@]2(C)[C@H]2[C@H](O[C@@H]3O[C@H](CO)[C@@H](O)[C@H](O)[C@H]3O)OC=C[C@@]12O | inactive | inactive | inactive | inactive | inactive | inactive |  |  |  | 
CC1COC2(OC3CC4C5CC(O[C@@H]6O[C@H](C)[C@@H](O[C@@H]7O[C@@H](C)[C@H](O)[C@@H](O)[C@H]7O)[C@H](O)[C@H]6O)C6CC(O)CCC6(C)C5CCC4(C)C3C2C)C(O)C1 (stereo not given in full) | inactive | inactive | inactive | inactive | inactive | inactive |  |  |  | 
COC(=O)CC(O)CC(O)/C=C/c1c(C)ccc2c1C(O)CC(C)C2 (stereo not given) | inactive | inactive | inactive | inactive | inactive | inactive |  |  |  | 
O=C(O)CC(=O)OC[C@H]1O[C@@H](Oc2ccc3c(c2)OC[C@H]2c4cc5c(cc4O[C@@H]32)OCO5)[C@H](O)[C@@H](O)[C@@H]1O | inactive | inactive | inactive | inactive | inactive | inactive |  |  |  | 
CC1CCC2(OC1)OC1CC3C4CCC5C[C@@H](O[C@@H]6O[C@H](CO[C@@H]7OC[C@@H](O)[C@H](O)[C@H]7O)[C@H](O)[C@H](O)[C@H]6O)CC[C@]5(C)C4CC[C@]3(C)C1C2C (stereo not given in full) | inactive | inactive | inactive | inactive | inactive | inactive |  |  |  | 
C=C(CO[C@@H]1O[C@H](CO[C@@H]2OC[C@](O)(CO)[C@H]2O)[C@@H](O)[C@H](O)[C@H]1O)C1Cc2cc(C(C)=O)ccc2O1 (stereo not given in full) | inactive | inactive | inactive | 5.19 µM (active) | inactive | inactive |  |  |  | 
OC[C@H]1O[C@@H](Oc2ccccc2)[C@H](O)[C@@H](O)[C@@H]1O | inactive | inactive | inactive | 21.2 µM (active) | inactive | inactive |  |  |  | 
C=C(C(=O)OC)C1C(O)CC2(C)C(O)CCC(=O)C2C1O (stereo not given) | inactive | inactive | inactive | inactive | inactive | inactive |  |  |  | 
CC1CCC2(OC1)OC1CC3C4CC=C5CC(O)CC(O[C@@H]6OC[C@@H](O)[C@H](O)[C@H]6O)C5(C)C4CCC3(C)C1(O)C2C (stereo not given in full) | inactive | inactive | inactive | inactive | inactive | inactive |  |  |  | 
C=C(C(=O)O)[C@@H]1CC[C@@]2(C)CC[C@H](O)[C@@]2(C(C)=O)C1 | inactive | inactive | inactive | 11.9 µM (active) | inactive | inactive |  |  |  | 
COc1c2c(c(C)c3c1C(=O)OC3)OC1(C)CC(O)C34OC(OC)(OC3(C)C)C(O)CC4(C)C1C2 (stereo not given) | inactive | inactive | inactive | inactive | inactive | inactive |  |  |  | 
C=C1CCC2C(C(C)(C)O)CCC2(C)CC(O)C(=C)CCC1O (stereo not given) | inactive | inactive | inactive | inactive | inactive | inactive |  |  |  | 
CN1CCC(Nc2nc(Nc3ccc(Oc4ccccc4)cc3)c3c(=O)[nH]cc(Br)c3n2)CC1 | inactive | inactive | inactive | inactive | inactive | inactive |  |  |  | 

Structure (SMILES) | Potency [1] | Potency [2] | Potency [3] | Potency [4] | Potency [5] | Potency [6] | outcome [3] | activity change, negative = thiol reactive [4] | activity, negative = inhibition [5] | redox activity (% of DA3003) [6]
CC1(C)CC[C@]2(C(=O)O[C@@H]3O[C@H](CO)[C@@H](O)[C@H](O)[C@H]3O)CC[C@]3(C)C(=CCC4[C@@]5(C)C[C@@H](O)[C@H](O)C(C)(C)C5[C@H](O)C[C@]43C)[C@@H]2[C@@H]1O (stereo not given in full) | inactive | inactive | inactive | inactive | inactive | inactive |  |  |  | 
C=C(C)C1Cc2cc(C(=O)OC3OC(CO)C(O)C(O)C3O)ccc2O1 (stereo not given) | inactive | inactive | inactive | 9.27 µM (active) | inactive | inactive |  |  |  | 
Cc1cccc2c1NC(=O)C2(c1ccc(O)cc1)c1ccc(O)cc1 | inactive | inactive | inactive | inactive | inactive | inactive |  |  |  | 
O=C(Nc1ccc(-c2ccncc2)cc1)N[C@H](CO)c1ccccc1 | inactive | inactive | inactive | inactive | inactive | inactive |  |  |  | 
CC(=O)O[C@@H]1C[C@H](O)[C@@]23CO[C@H](O)[C@]1(C)C2C[C@@H](O)[C@]1(C)C3C(=O)[C@H](OC(C)=O)[C@@]2(C)[C@H](c3ccoc3)C[C@H]3O[C@]321 (stereo not given in full) | inactive | inactive | inactive | inactive | inactive | inactive |  |  |  | 
Cc1c(C(=O)N2CCOc3ccc(-c4ccc(N)nc4)cc3C2)ccc(S(C)(=O)=O)c1F | inactive | inactive | inactive | inactive | inactive | inactive |  |  |  | 
C/C=C(\C)C(=O)OCC1OC(OC2OC(COC(=O)/C(C)=C/C)C(OC3OC(CO)C(OC(=O)/C(C)=C/C)C(OC(=O)/C(C)=C/C)C3O)C(O)C2O)C(O)C(O)C1OC1OC(CO)C(OC(=O)/C(C)=C/C)C(OC(=O)/C(C)=C/C)C1O (stereo not given) | inactive | inactive |  |  |  |  | inactive [at 11.6 µM] | 7.54% [at 11.5 µM] | 0% [at 11.6 µM] | 2.12% [at 11.5 µM]
CC(C)(C)NS(=O)(=O)c1cncc(-c2cc(F)c3nc(N)nn3c2)c1 | inactive | inactive | inactive | inactive | inactive | inactive |  |  |  | 
COc1cc2ncnc(Nc3cccc(O)c3)c2cc1OC | inactive | inactive | inactive | inactive | inactive | inactive |  |  |  | 
Cc1c(F)cc(C(=O)NC2CC2)cc1-c1c(F)cn2c(C(C)(C)C)nnc2c1F | inactive | inactive | inactive | inactive | inactive | inactive |  |  |  | 
CC(=O)O[C@H]1C[C@@](O)(C(C)C)C2[C@@H](OC(=O)c3ccc(O)cc3)C[C@@]3(C)O[C@H]3C[C@]21C (stereo not given in full) | inactive | inactive | inactive | inactive | inactive | inactive |  |  |  | 
CC1(C)[C@@H](O)CC[C@]2(C)[C@H]3CC=C4[C@@H]5C[C@](C)(C(=O)O)CC[C@]5(C)CC[C@@]4(C)[C@]3(C)CC[C@@H]12 | inactive | inactive | inactive | inactive | inactive | inactive |  |  |  | 
CC(C)C(C(=O)N(C)C(C)C(N)=O)N(C)C(=O)C1CCCN1C(=O)/C=C/C=C/C(O)C(C)O (stereo not given) | inactive | inactive | inactive | inactive | inactive | inactive |  |  |  | 
O=C(O)COCCN1CCN([C@H](c2ccccc2)c2ccc(Cl)cc2)CC1 | inactive | inactive | inactive | inactive | inactive | inactive |  |  |  | 
C[C@@H]1CC[C@]2(C(=O)O)CC[C@]3(C)C(=CCC4[C@@]5(C)CC[C@H](O)C(C)(C)C5C(O)C[C@]43C)[C@@H]2[C@]1(C)O (stereo not given in full) | inactive | inactive | inactive | 13 µM (active) | inactive | inactive |  |  |  | 
C[C@H](NC(c1cccc2[nH]c(=O)c(=O)[nH]c12)P(=O)(O)O)c1ccc(Br)cc1 (stereo not given in full) | inactive | inactive | inactive | inactive | inactive | inactive |  |  |  | 
COc1cc(O)cc(C)c1C(=O)O[C@@H]1[C@H](O)[C@@H](CO)O[C@H]1n1ccc(=O)[nH]c1=O | inactive | inactive | inactive | inactive | inactive | inactive |  |  |  | 
C=C1C(=O)O[C@@H]2C[C@H](C)[C@@]3(O)C=C(C(C)=O)[C@]4(CC3C[C@H]12)C(=O)O[C@H]1C[C@@H](C)C(CCC(C)=O)=CC[C@H]14 (stereo not given in full) | inactive | inactive | inactive | inactive | inactive | inactive |  |  |  | 
O=C(O)c1ccc(CN2CCC(CN[C@@H]3C[C@H]3c3ccccc3)CC2)cc1 | inactive | inactive | inactive | inactive | inactive | inactive |  |  |  | 
CC1=C(C(=O)O)/C(=C\CO[C@@H]2O[C@H](CO)[C@@H](O)[C@H](O)[C@H]2O)C(OC(=O)/C=C\c2ccc(O)cc2)C1 (stereo not given in full) | inactive | inactive | inactive | 4.62 µM (active) | inactive | inactive |  |  |  | 
